Test results: PubChem BioAssay AID592 (National Center for Advancing Translational Sciences (NCATS), 2007)
Out of some 59,000 compounds screened, fewer than 10 were called active. No rule for the calls is given here. A selection follows.

Test: qHTS Assay for Spectroscopic Profiling in A647 Spectral Region
Settings: Compound fluorescence, A647 channel (570/671 nm), Tris buffer; stronger effect = higher value
Excerpt: NIH Molecular Libraries Screening Centers Network [MLSCN] NIH Chemical Genomics Center [NCGC] […] Occasionally, the artifactual effect may originate from the compounds own spectral or other biophysical properties which generally tend to track its assay concentration. Pre-screening/profiling the library with respect to the compounds spectral properties should help one exclude false positives early on. While the most informative fluorescent profiling data set is obtained by performing a full excitation and emission scan of each well by using a monochromator-based plate reader, such an approach is practical only on a very limited scale as scanning each well requires long time. An alternative approach, applied here, is to perform plate reader scans using selected excitation and emission wavelength pairs to generate a multidimensional relational database that correlates compound concentration and the respective relative fluorescence intensity at a given wavelength set. A standard curve of Alexa 647 (A647) present on each plate as six-point concentration series, was used to compute a normalized fluorescence response, termed dye-equivalent concentration, for each compound at each concentration.
NCGC Assay Protocol Summary: Buffer: 100 mM Tris buffer, pH 8.0 Dye standard plate: The wells in columns 1 through 4 of a Kalypsys polypropylene 1536-well compound plate were filled with standard solutions of fluorophore corresponding to the spectral region of interest. Solutions of A647 were placed in the following wells: AC1, AD1: 3 mM, AC2, AD2: 300 uM, AC3, AD3: 30 uM, AC4, AD4: zero (DMSO), AE1, AF1: 3 uM, AE2, AF2: 900 nM, AE3, AF3: 300 nM, AE4, AF4: zero (DMSO). Assay Steps: Six uL of buffer were dispensed to 1536-well Greiner black plates. Compounds and dye standards (23 nL) were transferred via Kalypsys PinTool. The plates were incubated for 15 min at room temperature, and then read on ViewLux (Perkin-Elmer) High-throughput CCD imager using 570 nm and 671 nm excitation and emission filter set. Keywords: NIH Roadmap, MLSCN, MLI, MLSMR, qHTS, NCGC, A647, A-647, Fluorescent Profiling.

Max dye-equivalent concentration, inactive:
O=c1c(-c2cccs2)nc2cnc(Oc3ccccc3)nc2n1-c1ccccc1 2.8 nM
COc1cc(C2C3C(=O)N(c4ccccc4)C(=O)C3ON2c2ccccc2)ccc1O (stereo unspecified) 30 nM
COc1ccc2oc(=O)c(C(=O)O)cc2c1 1 nM
O=C1N(Cc2ccc3c(c2)OCO3)c2ccccc2C1(O)c1c[nH]c2ccccc12 (stereo unspecified) 1 nM
O=C1CCC(C(=O)Nc2ccc(OC(F)F)cc2)N1 (stereo unspecified) 1 nM
CC(=O)N1CCC2(CCCN(c3ncccn3)C2)CC1 1 nM
Cc1ccccc1Nc1nnc(C)c(=O)[nH]1 45 nM
Cc1ccc(-n2c(N)c(C(=O)N3CCOCC3)sc2=S)c(C)c1 1 nM
CC(=O)OC(C(=O)NC1CCCCC1)c1ccccc1 (stereo unspecified) 30 nM
NC(=O)C1CCN(C(=O)c2ccc(C(F)(F)F)cc2)CC1 1 nM
COc1cccc(Cn2c(=O)c(C)nc3cnc(Oc4ccccc4)nc32)c1 1 nM
Cc1cccc(NC(=O)c2ccccc2NC(=O)C(C)(C)C)n1 39 nM
CCc1ccccc1NC1c2ccccc2C(=O)N1c1cccnc1 (stereo unspecified) 11 nM
CCOC(=O)c1c(C)nc(-c2ccccc2)nc1NC(=O)C(C)C 1 nM
Cc1nc(NCc2ccccc2)c(C(N)=O)c2c1COC(C)(C)C2 37 nM
COc1ccccc1CNC(=O)CCCn1c(=O)c2ccccc2n(CC(=O)NC2CCCC2)c1=O 28 nM
O=C(c1cccs1)N1CCN(C(=O)N2CCOCC2)CC1 9.6 nM
CC1Cc2nc(SCC(=O)Nc3ccccc3F)n(C)c(=O)c2S1 (stereo unspecified) 1 nM
COc1ccc2nccc(C(=O)O)c2c1 1 nM
CCn1c(=N)c(S(=O)(=O)c2ccc(F)cc2)cc2c(=O)n3ccccc3nc21 1.8 nM
O=C(CCCN1C(=O)CSc2ncccc21)N1CCN(c2cccc(C(F)(F)F)c2)CC1 6.4 nM
COc1ccc(C(=O)Nc2cccnc2)cc1C(=O)Nc1cccnc1 1.5 nM
OCCCN1c2ccccc2Nc2nnc(-c3ccccc3)cc21 20 nM
CCOC(=O)c1[nH]cnc1C(=O)NC1CCCCC1 1 nM
ClC(Cl)(Cl)C(N1CCN(c2ccccc2)CC1)N1CCN(c2ccccc2)CC1 1 nM
CN(Cc1ccco1)c1cc(-c2ccccc2C(F)(F)F)ncn1 1 nM
CC(=O)Oc1cccc(N2C(=O)CC(Nc3ccc(N4CCOCC4)cc3)C2=O)c1 (stereo unspecified) 1 nM
Cn1c(=O)[nH]c(=O)c2c1nc(N(CCO)Cc1ccccc1)n2Cc1ccccc1Cl 78 nM
Cn1cccc1C(=O)N1CCC2(CC1)CN(c1cccc(-c3ccccc3)c1)C2 18 nM
CCCCn1c(=S)[nH]c2ncccc2c1=O 1 nM
CC1(C)SC2c3ccccc3C(=O)N2[C@@H]1C(=O)NCc1ccco1 (stereo partly specified) 1 nM
O=C(O)CN1C(=O)CC(Cc2ccccc2)C1=O (stereo unspecified) 1 nM
O=C(Cc1c(F)cccc1Cl)N1CCN(C(=O)c2ccco2)CC1 7.2 nM
CCCn1c(=O)c2[nH]c(-c3ccc(OCC(=O)NCCN)cc3)nc2n(CCC)c1=O 50 nM
O=c1[nH]c(=O)c2nc3ccccc3nc2[nH]1 49 nM
Cc1nc2nc3c(cn2n1)C(=O)CC(c1ccccc1)C3 (stereo unspecified) 28 nM
CSCC[C@H](NC(=O)NCc1cccs1)C(=O)O 3.7 nM
CN(C(=O)COc1nnc(-c2cccs2)c(-c2cccs2)n1)c1ccccc1 1 nM
Cc1cc(N2C(=O)C(=O)/C(=C(/O)c3ccccc3)C2c2cccc(Br)c2)no1 (stereo unspecified) 1.8 nM
C/C(N)=C(\C#N)C(=O)NCCc1ccccn1 39 nM
CCc1nnc(NC(=O)c2nc3nccc(C)n3n2)s1 18 nM
N#Cc1ccc(CSc2nnc(-c3ccccn3)n2-c2ccc(Cl)cc2)cc1 2.1 nM
Clc1ccc(C=Nc2ccc3c(c2)Cc2ccccc2-3)c(Cl)c1 3.2 nM
CN(C)CCCNC(=O)c1ccc2[nH]c3ccccc3c2c1 3 nM
CC(C)CSC[C@@H]1O[C@H](n2cnc3c(N)nccc32)[C@H](O)[C@@H]1O 13 nM
Cc1ccccc1Nc1nc(N)nc(CN2CCN(c3ccccn3)CC2)n1 44 nM
COc1ccc(C(c2nnnn2Cc2cccs2)N2CCN(c3ccccc3)CC2)cc1OC (stereo unspecified) 11 nM
COC(=O)CNC(=O)c1ccc2c(c1)S(=O)(=O)c1ccccc1C2=O 6.7 nM
O=C(O)c1ccc(C(=O)c2ccccc2C(=O)O)cc1C(=O)O 3.2 nM
O=C(O)CSCNC(=O)CC12CC3CC(CC(C3)C1)C2 1.2 nM
COc1cc(C(=O)N(Cc2ccc(N(C)C)cc2)C2CCS(=O)(=O)C2)cc(OC)c1OC (stereo unspecified) 8.2 nM
O=S(=O)(/C=C/c1ccccc1)NCCc1ccccn1 23 nM
Fc1ccccc1C(c1nnnn1Cc1ccc2c(c1)OCO2)N1CCN(Cc2ccccc2)CC1 (stereo unspecified) 3.5 nM
Cc1cc(C)nc(SCc2nnc(SCC(=O)OC3CCCCC3)o2)n1 1 nM
Cc1csc(NC(=O)C2CCCN2C(=O)OCC(C)C)n1 (stereo unspecified) 15 nM
N=C(CC(=O)Nc1ccccn1)c1ccccc1 36 nM
Cc1oc(C)c(C(=O)NCCCC(=O)O)c1C(=O)NCCCC(=O)O 15 nM
Cc1c(O)c(Br)c(C)c(O)c1Br (tested in a mixture with another compound) 36 nM
O=C1c2ccccc2C(=O)N1CCCSc1ccccc1 1 nM
Cc1ccc(NC(=O)C2CCCN(S(=O)(=O)c3c(C)noc3C)C2)c(C)c1 (stereo unspecified) 5.9 nM
CCCNS(=O)(=O)c1ccc(CCC(=O)NCc2cccnc2)cc1 46 nM
Cn1c(=O)[nH]c(=O)c2c1nc(CN(Cc1ccccc1)Cc1ccccc1)n2CCN1CCOCC1 2 nM
CCn1c(=O)cc(SCC(=O)NCc2ccc3c(c2)OCO3)c2ccccc21 34 nM
CCc1cc2c(=O)c(-c3ccon3)c(N)oc2cc1OC 23 nM
N#Cc1cccc(NC(=O)CCC2CCCC2)c1 1 nM
Cc1nnc(SCc2ccc(C(=O)c3ccc(Cl)cc3)o2)n1-c1ccccc1 1.7 nM
Cn1c2ccccc2c2c(C(=O)N3CCN(c4ccc(F)cc4)CC3)cn(C3CCCC3)c(=O)c21 2.8 nM
CCn1c(Cc2ccccc2)nnc1SCc1nc2ccccc2c(=O)[nH]1 3.7 nM
CCCOc1ccc(-c2nc(N)n[nH]2)cc1 1 nM
Cc1nnc(SCC(=O)N2CCc3ccccc32)n1-c1ccccc1 30 nM
O=C(Nc1c[nH]c(=O)[nH]c1=O)Oc1ccccc1 1 nM
COC(=O)c1c(NC(=O)CSc2nncs2)sc2c1CCCCC2 57 nM
CCCCN(CCCC)C(=O)CCS(=O)(=O)c1ccc2c(c1)n(C)c(=O)c(=O)n2C 16 nM
COc1cc(NS(=O)(=O)c2ccc(NC(C)=O)cc2)cc(OC)c1 2 nM
COc1ccc(S(=O)(=O)N2CCN(c3ncnc4c(-c5ccccc5)nsc34)CC2)cc1 45 nM
C#CCN1C(=O)C(O)(CC(=O)c2cc(OC)ccc2OC)c2ccccc21 (stereo unspecified) 44 nM
COc1ccc2c(c1)C(C)=CC(C)(C)N2C(=O)CNCc1ccc2c(c1)OCO2 27 nM
CN(C)Cc1c(C#N)c2ccccc2n1C 1 nM
CN1CCCC(OC(=O)COc2ccc(Br)cc2)C1 (stereo unspecified) 2.1 nM
Fc1ccc2nc(Nc3nc4c(s3)CCCC4)sc2c1 34 nM
Cc1n[nH]c(C)c1S(=O)(=O)N1CCCC(C(=O)NCC2COc3ccccc3O2)C1 (stereo unspecified) 15 nM
CCON=C1C(C)(C)C(C)(C)C(C)(C)C1(C)C 1 nM
CC(C)c1ccc(N2CC(C(=O)Nc3nccs3)CC2=O)cc1 (stereo unspecified) 1 nM
Cc1nc(NC(=O)CCC(=O)O)sc1C(=O)N(C)C 1 nM
Cc1nc2ncnn2c(C)c1CCC(=O)N1CCN(C(=O)c2ccco2)CC1 1 nM
CN1CCc2c(sc3c2c(NCc2ccco2)nc2nnnn23)C1 1 nM
CCN(C(=O)CSc1ncn[nH]1)c1cccc2ccccc12 1 nM
Cc1nn(-c2ccccc2)c2sc(C(=O)N(Cc3ccco3)C(C)C(=O)NC(C)(C)C)cc12 (stereo unspecified) 1 nM
COc1ccc2c(c1)CCc1c(C(=O)Nc3c(C)n(C)n(-c4ccccc4)c3=O)noc1-2 1 nM
Cc1cc2ccccc2n2c(SCC(=O)N3CCN(C(=O)c4ccco4)CC3)nnc12 3.8 nM
CCSc1nc2c(c(=O)[nH]1)C(c1cccnc1)C(C(=O)OC(C)C)=C(C)N2 (stereo unspecified) 29 nM
